Data on 26 molecules can be found in PMC11062922 (Nature Chemical Biology, 2023).

Holding throughout (parameters): species or system human, MV4-11 + K-562 + COLO205 + SK-N-BE2 + OVCAR-8
In one assay the test system is CDK16. Particulars: read-out: apparent Kd, n = 1.
The test system of the next assay is CSK. Particulars: read-out: apparent Kd, compound concentrations: 100 nM and 1000 nM (sheet 'Samples'), n = 1.
A further assay has as its system ZAK. Particulars: read-out: apparent Kd, compound concentrations: 100 nM and 1000 nM (sheet 'Samples'), n = 1.
The test system of the next assay is BTK. Particulars: read-out: apparent Kd, compound concentrations: 100 nM and 1000 nM (sheet 'Samples'), n = 1.
The test system of the next assay is CDKL5. Particulars: read-out: apparent Kd, n = 1.
Another assay concerns EPHA1. The following applies: read-out: apparent Kd, compound concentrations: 100 nM and 1000 nM (sheet 'Samples'), n = 1.
A further assay concerns LYN. The following applies: read-out: apparent Kd, compound concentrations: 100 nM and 1000 nM (sheet 'Samples'), n = 1.
For the next assay, the system named is ACVR1B. The following applies: read-out: apparent Kd, compound concentrations: 100 nM and 1000 nM (sheet 'Samples'), n = 1.
The subject of another assay is EGFR. The following applies: read-out: apparent Kd, n = 1.
Another assay deals with FRK. The following applies: read-out: apparent Kd, compound concentrations: 100 nM and 1000 nM (sheet 'Samples'), n = 1.
Another assay concerns SIK2. Particulars: read-out: apparent Kd, n = 1.
The next assay concerns SRC. Particulars: read-out: apparent Kd; compound concentrations: 100 nM and 1000 nM (sheet 'Samples'), CATDS: 2.25730576079274E-2; n = 1.
The test system of the next assay is GSK3A. Particulars: read-out: apparent Kd, n = 1.
The next assay relates to GSK3B. The following applies: read-out: apparent Kd, n = 1.
A further assay concerns FLT3. Particulars: read-out: apparent Kd; compound concentrations: 100 nM and 1000 nM (sheet 'Samples'), CATDS: 0.86450810261160804; n = 1.
In a further assay the test system is DDR1. The following applies: read-out: apparent Kd, n = 1.
For the next assay, the system named is ACAD11. Particulars: read-out: apparent Kd, n = 1.
The test system of the next assay is MAP2K5. The following applies: read-out: apparent Kd; compound concentrations: 100 nM and 1000 nM (sheet 'Samples'), CATDS: 9.4548103744077197E-2; n = 1.
In another assay the test system is DYRK1A. The following applies: read-out: apparent Kd; compound concentrations:100 nM and 1000 nM (sheet 'Samples'); n = 1.
Setting [1] is: compound concentrations:100 nM and 1000 nM (sheet 'Samples').

Molecules are shown by their SMILES. Where two headings read alike, the source gives them in different places.

Take `CC(=O)N1CCN(c2ccc(Nc3nccc(-c4sc(C(C)C)nc4-c4cccc(NS(=O)(=O)c5cccc(Cl)c5)c4)n3)cn2)CC1` [GSK1660437A]: the potency estimated from few doses in the assay with CDK16 (compound concentrations: 100 nM and 1000 nM (sheet 'Samples'), CATDS: 4.5005275972449597E-2) is 1070 nM; in the assay on CSK (CATDS: 5.27130468240418E-2) it was 741 nM; in the assay on ZAK (CATDS: 3.4947671861574499E-2) it was 2310 nM.
In the case of `CC(C)c1nc(-c2cccc(NS(=O)(=O)c3c(F)cccc3F)c2F)c(-c2ccnc(Nc3ccc(N4CCOCC4)nc3)n2)s1` [GSK2008607A], the potency estimated from few doses with BTK (CATDS: 2.19270493489029E-2) is 1030 nM; in the assay on CDK16 (compound concentrations: 100 nM and 1000 nM (sheet 'Samples'), CATDS: 3.1735932444665597E-2) it was 424 nM; in the assay on CDKL5 (compound concentrations: 100 nM and 1000 nM (sheet 'Samples'), CATDS: 1.9051705210026099E-2) it was 1650 nM; in the assay with CSK (CATDS: 4.1008032947333198E-2), 262 nM; in the assay on EPHA1 (CATDS: 2.5663443213215401E-2), 679 nM; in the assay on LYN (CATDS: 2.5134529621639101E-2), 715 nM.
On to `CC(C)c1nc(-c2cccc(NS(=O)(=O)c3c(F)cccc3F)c2)c(-c2ccnc(Nc3ccc(N4CCOCC4)nc3)n2)s1.Cl` [GSK1723980B], for which the potency estimated from few doses in the assay on ACVR1B (CATDS: 1.87484218332362E-2) was 614 nM; in the assay with BTK (CATDS: 1.5505297907028599E-2), 1260 nM; with CDK16 (compound concentrations: 100 nM and 1000 nM (sheet 'Samples'), CATDS: 2.4648897890500801E-2), 294 nM; in the assay with CDKL5 (compound concentrations: 100 nM and 1000 nM (sheet 'Samples'), CATDS: 1.7066760873740601E-2), 848 nM; in the assay on CSK (CATDS: 4.9145326105273501E-2), 81.6 nM; in the assay on EGFR (compound concentrations: 100 nM and 1000 nM (sheet 'Samples'), CATDS: 1.4688482058743299E-2), 1660 nM. Besides, the potency estimated from few doses in the assay on EPHA1 (CATDS: 2.59841988169222E-2) is 261 nM; in the assay with FRK (CATDS: 1.9563018152501301E-2), 538 nM; with LYN (CATDS: 2.8217143003072001E-2) it was 219 nM; in the assay with SIK2 (compound concentrations: 100 nM and 1000 nM (sheet 'Samples'), CATDS: 1.4802843404643599E-2) it was 1590 nM; with SRC, 364 nM; with ZAK (CATDS: 1.6677685613390399E-2), 926 nM.
Turning to `Cl.Cn1c(=O)c(Cc2ccc(F)cc2F)cc2cnc(NC3CCOCC3)nc21` [RO3308757-001], the potency estimated from few doses in the assay with GSK3A (setting [1]) was 484 nM; in the assay on GSK3B (setting [1]) it was 745 nM; in the assay with SIK2 (setting [1]), 812 nM.
Turning to `Cn1cc(C2=C(c3cn(CCCCCO)c4ccccc34)C(=O)NC2=O)c2ccccc21` [RO0318053-000], the potency estimated from few doses in the assay on GSK3A (compound concentrations: 100 nM and 1000 nM (sheet 'Samples'), CATDS: 0.11270550310053699) is 467 nM; with GSK3B (compound concentrations: 100 nM and 1000 nM (sheet 'Samples'), CATDS: 0.11014328392113699) it was 504 nM.
For the molecule `Clc1ccc(-c2nn3ncccc3c2-c2ccnc(Nc3ccccc3)n2)cc1` [GW829055X], the potency estimated from few doses in the assay on LYN (CATDS: 3.75888213105793E-2) is 1350 nM.
Turning to `O=C1Nc2ccc(F)cc2/C1=C/c1ccc[nH]1` [RO0272148-000], the potency estimated from few doses in the assay on FLT3 was 98.5 nM.
On to `COc1ccc(-c2nn3ncccc3c2-c2ccnc(Nc3ccc4c(c3)OCCO4)n2)cc1` [GW827106X], for which the potency estimated from few doses in the assay with ACVR1B (CATDS: 6.5023219002079705E-2) is 849 nM; with DDR1 (compound concentrations: 100 nM and 1000 nM (sheet 'Samples'), CATDS: 9.2725066561010094E-2), 461 nM.
Turning to `COc1cc(F)c(F)c(F)c1C(=O)c1cnc(NC2CCN(S(C)(=O)=O)CC2)nc1N` [RO4600703-000], in the assay with CDK16 (setting [1]), the potency estimated from few doses is 51 nM.
On to `CC(=O)Nc1ccc2c(C3=C(c4cn(C)c5ccccc45)C(=O)NC3=O)cn(C)c2c1` [RO0317596-000], for which the potency estimated from few doses in the assay with GSK3A (compound concentrations: 100 nM and 1000 nM (sheet 'Samples'), CATDS: 0.16934615909466) is 626 nM; in the assay on GSK3B (compound concentrations: 100 nM and 1000 nM (sheet 'Samples'), CATDS: 0.12883781394947599) it was 1100 nM.
On to `COc1ccccc1C(=O)c1cnc(NC2CCN(S(C)(=O)=O)CC2)nc1N` [RO4514610-000], for which the potency estimated from few doses in the assay on CDK16 (setting [1]) is 721 nM.
Turning to `COc1cc2ncn(-c3cc(O[C@H](C)c4ccccc4Cl)c(C(N)=O)s3)c2cc1OC` [GSK237701A], in the assay on ACAD11 (setting [1]), the potency estimated from few doses was 756 nM.
Turning to `COc1cc(N2CCN(C(C)C)CC2)ccc1Nc1nc(Nc2cccc(F)c2C(=O)O)c2cc[nH]c2n1` [GSK1819799A], in the assay on FRK (CATDS: 5.2265489654336902E-2), the potency estimated from few doses is 1130 nM.
For the molecule `COc1ccc(-c2ccncc2)cc1C(N)=O` [GSK605714A], the potency estimated from few doses with ACAD11 (compound concentrations: 100 nM and 1000 nM (sheet 'Samples'), CATDS: 0.66413142428119099) is 619 nM.
Take `COc1ccc(C2=C(c3cn(C)c4ccccc34)C(=O)NC2=O)cc1OC` [RO3206363-000]: the potency estimated from few doses was 503 nM in the assay on GSK3A (compound concentrations: 100 nM and 1000 nM (sheet 'Samples'), CATDS: 4.8098017287816999E-2); 722 nM in the assay with GSK3B (compound concentrations: 100 nM and 1000 nM (sheet 'Samples'), CATDS: 4.2103313064090798E-2).
As for `Fc1ccc(-c2ncn(C3CCNCC3)c2-c2ccnc(Oc3ccc4c(c3)OCO4)n2)cc1` [SB-250715], the potency estimated from few doses in the assay with CDK16 (setting [1]) is 2360 nM.
Turning to `Cl.Oc1ccc2ncnc(Nc3ccc(OCc4ccccc4)cc3)c2c1` [GI262866A], the potency estimated from few doses in the assay with EGFR (setting [1]) is 106 nM.
As for `Fc1cccc(COc2ccc(Nc3ncncc3C#Cc3ccccc3)cc2Cl)c1` [GW651576X], the potency estimated from few doses in the assay on EGFR (compound concentrations: 100 nM and 1000 nM (sheet 'Samples'), CATDS: 8.85764063435832E-2) was 663 nM.
In the case of `Nc1c(C(=O)c2ccccc2)cnn1-c1ccc(F)cc1` [RO1151246-000], the potency estimated from few doses in the assay with CDKL5 (setting [1]) was 997 nM.
Turning to `Cc1ccc(NC(=O)Nc2ccccc2)cc1-c1ccc(C(=O)Nc2ccncc2)cc1` [GSK1398471A], the potency estimated from few doses in the assay with MAP2K5 was 2350 nM.
In the case of `Cl.Fc1cccc(COc2ccc(Nc3ncnc4cc(-c5ccc[nH]5)sc34)cc2Cl)c1` [GW693881A], the potency estimated from few doses in the assay on EGFR (compound concentrations: 100 nM and 1000 nM (sheet 'Samples'), CATDS: 0.260445959414705) was 495 nM.
Take `Cn1cc(C2=C(c3cn(CCCN/C(N)=N/[N+](=O)[O-])c4ccccc34)C(=O)NC2=O)c2ccccc21` [RO0318161-000]: the potency estimated from few doses in the assay with GSK3A (compound concentrations: 100 nM and 1000 nM (sheet 'Samples'), CATDS: 0.30578210093767899) was 1280 nM.
Consider `CCS(=O)(=O)c1ccc(OC)c(Nc2ncc(-c3cccc(F)c3)o2)c1` [GW621970X_KCGS], for which, in the assay on DYRK1A, the potency estimated from few doses was 1660 nM.
For `Cn1cc(C2=C(c3ccccc3[N+](=O)[O-])C(=O)NC2=O)c2ccccc21` [RO0317753-000], the potency estimated from few doses in the assay with CDK16 (compound concentrations: 100 nM and 1000 nM (sheet 'Samples'), CATDS: 7.8370889513180206E-2) is 1340 nM; with GSK3A (compound concentrations: 100 nM and 1000 nM (sheet 'Samples'), CATDS: 0.31381008714401198) it was 26.1 nM; in the assay on GSK3B (compound concentrations: 100 nM and 1000 nM (sheet 'Samples'), CATDS: 0.304149371612502) it was 27.6 nM.
Regarding `Cc1ccc(-n2nc(C(C)(C)C)cc2NC(=O)Nc2ccc(OCCN3CCOCC3)cc2)cc1` [BIRB0876BS], the potency estimated from few doses with DDR1 (setting [1]) was 607 nM.
With `Cc1[nH]nc2c1N=C(c1ccccc1Cl)c1cc([N+](=O)[O-])ccc1N2` [RO0274406-000], the potency estimated from few doses with GSK3A (compound concentrations: 100 nM and 1000 nM (sheet 'Samples'), CATDS: 0.10002413728449901) was 504 nM; in the assay on GSK3B (compound concentrations: 100 nM and 1000 nM (sheet 'Samples'), CATDS: 0.102894851356177) it was 472 nM.
